# Screening data (PubChem)
# Rows were chosen to be rich in hits. Some 3.9% of all compounds tested hit in one or more screens of this group.
# BoNT-A LC inh2 – blocks Botulinum neurotoxin A light chain protease. multiplex microsphere protease substrate cleavage, flow cytometry. inhibition, % at 10 µM. 0.17% of 360,000 active. AID 588499
# BoNT F protease – blocks Botulinum neurotoxin F light chain protease; Multiplex microsphere protease cleavage assay, flow cytometry; inhibition, % at 10 µM; 0.22% of 360,000 active; in the data active = inhibition above about 35%, passing the limit was not always enough; inconclusive = no clear call, values can overlap the other calls
# Autofluor counter – counter-screen for toxin protease inhibitors: compound fluorescence; fluorescence intensity (concentration not given with the values); compound autofluorescence counterscreen, microsphere flow cytometry; active compounds read high; 3.1% of 360,000 active; in the data active = fluorescence intensity above about 16000; inconclusive = no clear call, values can overlap the other calls
# MazF activator – increases E. coli MazEF RNase cleavage of RNA | activation, % at 20 µM | 0.32% of 350,000 active | FAM/BHQ RNA-DNA oligo cleavage fluorescence, 5 h; in the data active = activation above about 50%
# Anthrax LF prot – blocks Bacillus anthracis lethal factor protease; inhibition, % at 10 µM; P15917; 0.12% of 360,000 active; multiplex microsphere protease cleavage assay, LF
# BH1578 lux ind – induces V. cholerae light production without autoinducers; V. cholerae BH1578 lux reporter, luminescence, 6 h; activation, % at 18.7 µM; 0.16% of 350,000 active; in the data active = activation mostly above about 9.7%, no sharp cut-off; inconclusive = no clear call, values can overlap the other calls; inactive = mostly below about 3.7%
# Hits are given with their value; . = inactive; ? = inconclusive; / = no result shown; ! = not confirmed by another sample. Cut-off read from the data, not from the text of the source, unless noted: active = inhibition above about 30%; inconclusive = no clear call, values can overlap the other calls; inactive = below that.
SMILES,BoNT-A LC inh2,BoNT F protease,Autofluor counter,MazF activator,Anthrax LF prot,BH1578 lux ind
CCCC(C(=O)NCc1ccco1)N(Cc1ccco1)C(=O)CNS(=O)(=O)c1ccccc1 (centres undefined),.,.,.,.,.,.
Cc1ccc(-n2nc(C(=O)O)cc2-c2ccccc2)cc1,.,.,22097,.,.,.
CSc1ccc(C(=S)N2CCN(C)CC2)cc1,.,.,.,.,.,.
CN(C)c1ccc(CNn2cnnc2SCc2ccccc2F)cc1,.,.,19034,.,.,.
CCC(=NCCCn1ccnc1)c1c(O)n(-c2ccccc2)c(=O)[nH]c1=O,?,?,.,.,.,.
O=C(Nc1c(-c2ccc(Cl)cc2)[nH][nH]c1=O)c1ccc(Br)cc1,.,.,.,/,.,/
CCSc1ccccc1C(=O)NCc1ccco1,.,.,24013,.,.,.
O=C(Cc1csc(Nc2nc(=S)[nH]c3ccccc23)n1)NCc1ccc(Cl)cc1,.,.,23044,.,.,.
CCCCn1c(SCC(=O)Nc2nnc(CC)s2)nc2ccccc2c1=O,?,.,22336,.,.,.
Cc1ccc(NC(=O)c2ccc(CNS(=O)(=O)c3cccc(C(F)(F)F)c3)cc2)cc1,.,.,.,.,.,.
CN(C)/C=C(/C(=O)c1ccc(Cl)cc1)S(=O)(=O)c1ccc(Cl)cc1,.,.,16355,.,.,.
CCCC(=O)Nc1c2c(nn1-c1ccc(OC)cc1)CS(=O)(=O)C2,.,.,19921,.,.,.
CCN(CC)C(=O)CSc1nnc(-c2ccco2)n1Cc1ccco1,.,.,.,.,.,.
COc1cc(C(=O)Nc2ccc(C)cc2)c(-n2cnnn2)cc1OC,.,.,.,.,.,.
COc1ccccc1-n1c(-c2ccoc2)nc2ccccc2c1=O,.,.,.,.,.,.
CC1=C(C)CC(C(=O)NCCc2ccc(F)cc2)C(C(=O)O)C1 (centres undefined),.,.,.,.,.,.
O=C(Cn1nc(-c2ccccc2)ccc1=O)Nc1ccc(-n2cnnn2)cc1,.,.,.,.,.,.
Cc1ccc(C(=O)c2cc([N+](=O)[O-])ccc2N2CCN(C)CC2)cc1,.,.,.,.,.,.
COc1ccccc1/C=C1\SC(=S)N(Nc2nc(C)cc(C)n2)C1=O,.,.,24819,.,.,.
CC(C)Nc1nc(NC(C)C)nc(N(C)C(N)=O)n1,.,.,19916,.,.,.
O=C(Nc1ccc(S(=O)(=O)NCc2ccco2)cc1)c1cccc(F)c1,.,.,.,.,.,.
CCSC1=C(C#N)C2(CCCCC2)C(C#N)=C(N)N1,.,.,.,.,.,.
CC1C(=O)N(Cc2cn(Cc3ccco3)nn2)CCS(=O)(=O)N1Cc1ccc(-c2ccc(Cl)c(Cl)c2)cc1 (centres undefined),.,.,.,.,.,.
O=C(Nc1cc(C(F)(F)F)cc(C(F)(F)F)c1)O[C@@H]1c2ccccc2[C@@H]2Cc3csc[n+]3[C@H]12,.,.,.,/,.,/
Cc1cc(S(=O)(=O)N2CCCC2)c(C)s1,.,.,20695,.,.,.
SMILES,BoNT-A LC inh2,BoNT F protease,Autofluor counter,MazF activator,Anthrax LF prot,BH1578 lux ind
Cc1ccccc1NS(=O)(=O)c1cc(C(=O)NCc2ccco2)ccc1C,.,.,.,.,.,.
O=C(c1cccs1)c1coc2ccc(O)c(CN(CCO)CCO)c12,.,.,21865,.,.,.
Cc1ccc(-c2ccc(/C=N/N=C3/NC(=O)C(CC(=O)O)S3)o2)c([N+](=O)[O-])c1 (centres undefined),.,.,.,.,.,.
CCCc1ccc(OCc2ccc(C(=O)N3CCN(c4ccccn4)CC3)o2)c(OC)c1,?,.,23006,.,.,.
COc1ccc(N(CC(=O)NCCC2=CCCCC2)S(C)(=O)=O)cc1OC,.,.,22438,.,.,.
COc1ccc(OC)c(NC(=O)COC(=O)c2ccc(S(=O)(=O)N3CCCCC3)cc2)c1,.,.,.,.,.,.
COc1ccc(/C=C2/N=C(SCC(=O)Nc3cc(C)on3)N(c3ccccc3)C2=O)cc1,.,.,.,70.2,.,.
O=C(NCCCN1CCC(Cc2ccccc2)CC1)C1CC(=O)N(C2CCCCCC2)C1 (centres undefined),.,.,20812,.,.,.
COC(=O)C1=C(C)NC(=O)NC1c1ccc2ccccc2c1 (centres undefined),.,.,.,.,.,.
CCOc1ccc(OCCC(=O)Nc2ccc3c(c2)OCO3)cc1,.,.,.,.,.,.
COc1ccc(CCNC(=O)c2noc3c2CCCC3)cc1OC,.,.,21948,.,.,.
N#C/C(=C/c1ccc(-c2ccccc2)o1)c1nc(-c2cccs2)cs1,47.5,.,.,.,34.1,.
O=C(CNC(=O)C(c1ccccc1)c1ccccc1)N/N=C/c1cccnc1,.,.,.,.,.,.
COc1ccc2c(c1)CCC1C2=NN(/C(C)=C\C(C)=O)C1c1ccc(F)cc1 (centres undefined),?,?,34486,.,?,/
CCOC(=O)c1ccccc1NC(=O)c1cccs1,.,.,17478,.,.,.
O=C(Nc1ccccc1C(F)(F)F)c1cc(S(=O)(=O)N2CCC3(CC2)OCCO3)ccc1F,.,.,23758,.,.,.
COc1ccc(C(=O)OCc2cc(C)ccc2C)cc1S(=O)(=O)N1CCCC1,/,/,/,.,/,.
COc1cc(CN2CCC(C(=O)N3CCN(c4ccccc4F)CC3)CC2)ccc1O,.,.,23648,.,.,.
COc1ccc2c(c1)c1nc3ccccc3nc1n2Cc1ccc(OC(C)C)c(OC)c1,.,.,.,.,.,.
Nc1cccc(Nc2nc(OC(C(F)(F)F)C(F)(F)F)nc(OC(C(F)(F)F)C(F)(F)F)n2)c1,.,.,.,.,.,.
CC(=O)Nc1ccc(-c2nnn(CC(=O)Nc3ccc4c(c3)OCO4)n2)cc1Cl,.,.,.,.,.,.
CCC(Sc1nc(C)cc(C)n1)C(=O)NC1=NN=C(c2ccc(C)cc2)CS1 (centres undefined),.,.,.,.,.,.
Cc1cc(Cl)ccc1NS(=O)(=O)c1c(C)[nH]c(=O)[nH]c1=O,.,.,.,.,.,.
Cc1cc(C)cc(-n2nc(C)cc2N)c1,?,.,16680,.,.,.
Cc1onc(-c2ccccc2Cl)c1C(=O)Nc1cccnc1,.,.,20230,.,.,.
SMILES,BoNT-A LC inh2,BoNT F protease,Autofluor counter,MazF activator,Anthrax LF prot,BH1578 lux ind
O=S(=O)(NCc1ccccn1)c1ccccc1,.,.,.,.,.,.
CC(NC(=O)c1cccc(Cn2cc([N+](=O)[O-])cn2)c1)c1ccc(C(C)(C)C)cc1 (centres undefined),.,.,19892,.,.,.
Cc1ccc2nc(SCC(=O)Nc3ccc4sc(C)nc4c3)c(C#N)cc2c1,.,.,.,167.5,.,.
CC1(C(=O)Nc2cnc3ccccc3c2)CCN1Cc1ccccc1OC(F)F (centres undefined),.,.,.,/,.,.
COC[C@H]1CCCN1c1ccc2c(c1)O[C@H](COCc1ccccc1)CN([C@H](C)c1ccccc1)S2(=O)=O,.,.,.,/,.,/
Fc1ccccc1-c1nc(NCc2ccco2)c2ccccc2n1,.,.,.,.,.,.
Nc1nonc1-n1nnc(C(=O)N/N=C/c2cccc(F)c2)c1CN1CCCC1,.,.,.,.,.,28.1
COc1ccc(NS(=O)(=O)c2ccc3c(c2)CCC(=O)N3)cc1O,.,.,?,.,.,.
